Results from PubChem BioAssay (EPA / NIEHS).
Where “and” joins values, the source holds several entries; their conditions need not be identical. Equal values may be shown once. Records with an inconclusive call do not appear. A structure can be active in one record and inactive in another. Calls of active or inactive are those of the source. How the source made its calls: active means hit-call score of the fitted dose curve at least 0.9, where 1 is the maximum; inconclusive means response in the unintended direction; inactive means score below 0.9.

Columns and labels:
[1] = target: Cellular tumor antigen p53 (Homo sapiens) (UniProt P04637); assay: TOX21_p53_BLA_p2_ratio: Tox21 HCT-116 p53 Agonism Beta-lactamase Assay, Ratio, Phase 2 (AID 2283592)
Procedure, shortened: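 An inducible beta-lactamase reporter in HCT116 cells signals p53 pathway activation. After 16 h chemical exposure at 37C, cells load CCF4-AM substrate for 2 h at room temperature; activity is the cleaved/uncleaved emission ratio relative to DMSO.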

[2] = TOX21_p53_BLA_p3_viability: Viability Assessment in the Tox21 HCT-116 p53 Agonism Beta-lactamase Assay, Phase 3 (AID 2283593);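 further: cells exposed to compound for 16 h before reading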
Procedure, shortened: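 HCT-116 cells (4000/well) rested 5 h at 37C, then got DMSO compounds by pin tool (217-fold dilution) for 16 h at 37C, 5% CO2. After the bla read, CellTiter-Glo was added and luminescence read at 30 min, room temperature.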

[3] = target: Cellular tumor antigen p53 (Homo sapiens) (UniProt P04637); assay: TOX21_p53_BLA_p3_ratio: Tox21 HCT-116 p53 Agonism Beta-lactamase Assay, Ratio, Phase 3 (AID 2283596)
Procedure, shortened: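 HCT116 p53-bla cells (4000/well) given compound in DMSO (217-fold dilution) after 5 h, incubated 16 h at 37C. CCF4-AM substrate 2 h at room temperature; 460/530 nm emission ratio, gain fitted against DMSO.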

[4] = TOX21_p53_BLA_p4_viability: Viability Assessment in the Tox21 HCT-116 p53 Agonism Beta-lactamase Assay, Phase 4 (AID 2283597);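 further: hits lower the luminescence signal meaning cytotoxicity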
Procedure, shortened: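 Compound exposure of HCT116 cells lasts 16 h at 37C, 5% CO2, with DMSO stocks diluted 217-fold. Cellular ATP is then quantified by CellTiter-Glo luminescence after 30 min at room temperature.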

[5] = target: Cellular tumor antigen p53 (Homo sapiens) (UniProt P04637); assay: TOX21_p53_BLA_p5_ratio: Tox21 HCT-116 p53 Agonism Beta-lactamase Assay, Ratio, Phase 5 (AID 2283599)
Procedure, shortened: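 HCT-116 cells carrying a p53-inducible beta-lactamase reporter were seeded at 4000 cells/well and dosed after 5 h with compound in DMSO (217-fold dilution). After 16 h at 37C, CCF4-AM substrate was added for 2 h, and the 460/530 nm emission ratio was scored as gain-of-signal versus DMSO.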

[6] = TOX21_p53_BLA_p5_viability: Viability Assessment in the Tox21 HCT-116 p53 Agonism Beta-lactamase Assay, Phase 5 (AID 2283600)
Procedure, shortened: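 Counter-readout for cytotoxicity: ATP-dependent luminescence from CellTiter-Glo, read in the beta-lactamase wells after 30 min at RT, following a 16 h compound exposure at 37C.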

[7] = target: Cellular tumor antigen p53 (Homo sapiens) (UniProt P04637); assay: TOX21_p53_BLA_p4_ratio: Tox21 HCT-116 p53 Agonism Beta-lactamase Assay, Ratio, Phase 4 (AID 2283601)
Procedure, shortened: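 HCT116 cells carrying an inducible beta-lactamase reporter were plated at 4000 cells/well, rested 5 h, then exposed to compounds in DMSO (217-fold dilution) for 16 h at 37C. CCF4-AM substrate was loaded 2 h at room temperature; 460/530 nm emission ratio scored gain-of-signal versus DMSO.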

[8] = tested on: Thyroperoxidase (TPO), gene 54314; assay: CCTE_Simmons_AUR_rTPO: CCTE's Amplex UltraRed Assay for Thyroperoxidase (TPO) Inhibition, Simmons Lab (AID 2283662);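 further: potency for loss of signal meaning inhibition of peroxidase activity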
Procedure, shortened: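 Cell-free peroxidase activity assay using rat thyroid gland microsomes with excess H2O2 (300 uM) and 25 uM Amplex UltraRed. Compounds tested from 5 nM to 87.5 uM; fluorescence measured after 30 min at 37C, analysed relative to DMSO baseline.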

[9] = CCTE_Simmons_CellTiterGLO_HEK293T: Viability Assessment in CCTE's Assays for Thyroperoxidase (TPO) Inhibition, Simmons Lab (AID 2283665);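 further: cells exposed to compound for 24 h before readout; actives reduce ATP signal below DMSO vehicle meaning cytotoxicity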
Procedure, shortened: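 HEK293T cells in DMEM with 1% FBS, dosed 24 h at 37C with 8 concentrations, 5 nM–87.5 uM final, 0.5% DMSO. ATP measured by CellTiter Glo luminescence; loss of signal vs DMSO, three biological replicates.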

Measured: AC50

Cellular tumor antigen p53 (Homo sapiens), sequence (P04637 whole entry, looked up): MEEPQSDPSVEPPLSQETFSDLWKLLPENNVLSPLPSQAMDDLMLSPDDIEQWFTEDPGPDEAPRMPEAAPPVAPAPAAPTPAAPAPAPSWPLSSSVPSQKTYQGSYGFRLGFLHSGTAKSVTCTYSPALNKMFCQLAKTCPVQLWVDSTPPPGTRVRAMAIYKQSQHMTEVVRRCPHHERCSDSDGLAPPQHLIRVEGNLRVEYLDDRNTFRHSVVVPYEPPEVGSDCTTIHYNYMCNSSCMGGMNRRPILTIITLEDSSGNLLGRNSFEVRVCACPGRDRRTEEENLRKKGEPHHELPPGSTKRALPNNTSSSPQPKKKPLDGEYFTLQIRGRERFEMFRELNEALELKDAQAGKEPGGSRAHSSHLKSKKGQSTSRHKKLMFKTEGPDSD

CC(=O)[C@@]1(O)CC[C@H]2[C@@H]3C[C@H](C)C4=CC(=O)C=C[C@]4(C)[C@@]3(F)[C@@H](O)C[C@@]21C
inactive: [1] | [2] | [3] | [4] | [5]

C[C@]12C=CC(=O)C=C1CC[C@@H]1[C@@H]2[C@@H](O)C[C@@]2(C)[C@H]1CC[C@]2(O)C(=O)CO
not listed: [7] | [8] | [9]
inactive: all other assays above

COc1ccc(C(Cl)=C(c2ccc(OC)cc2)c2ccc(OC)cc2)cc1
not listed: [8] | [9]
inactive: all other assays above

CC(C)c1ccc(C=O)cc1
inactive: [1] | [2]

CC(C)C1=CC2=CC[C@@H]3[C@](C)(CCC[C@@]3(C)C(=O)O)[C@H]2CC1
not listed: [7] | [8] | [9]
inactive: all other assays above

Nc1nc2ccccc2[nH]1
not listed: [7] | [8] | [9]
inactive: all other assays above

Cc1oncc1C(=O)Nc1ccc(C(F)(F)F)cc1
not listed: [7] | [8] | [9]
inactive: all other assays above

CCCCCCCCCCC=CC#N
not listed: [7] | [8] | [9]
inactive: all other assays above

Nc1ccc(N=Nc2ccccc2)c(N)n1
inactive: [1] | [2] | [4] | [5] | [6] | [7]
active: [1] 85.6 µM and 25.8 µM | [3] 87.8 µM and 85.8 µM and 43.2 µM | [5] 83.5 µM and 85.4 µM

CC(=O)OC(C)C
not listed: [8] | [9]
inactive: all other assays above

Nc1ncn([C@@H]2O[C@H](CO)[C@@H](O)[C@H]2O)c(=O)n1
inactive: [1] | [2] | [3] | [6]
active: [1] 1.06 µM | [3] 13.4 µM | [4] 1.15 µM and 514 nM | [5] 3.88 µM and 6.69 µM | [7] 13.6 µM and 6.66 µM

O=[N+]([O-])C1(Br)COCOC1
inactive: [1] | [2] | [3] | [4] | [5]

CCCCCCC(O)CO (stereo not given)
not listed: [8] | [9]
inactive: all other assays above

C[C@]12CCC(=O)C=C1CC[C@@H]1[C@@H]2C(=O)C[C@@]2(C)[C@H]1CC[C@]2(O)C(=O)CO
not listed: [8] | [9]
inactive: all other assays above

CCC(CO)CO
inactive: [1] | [2] | [3] | [4] | [5]

[Cl][In]([Cl])[Cl]
not listed: [8] | [9]
inactive: all other assays above

C#CC1(O)CC[C@H]2[C@@H]3CCC4=CCCC[C@@H]4[C@H]3CC[C@@]21C (stereo not given in full)
inactive: [1] | [2] | [6]
active: [1] 87.7 µM | [2] 83.3 µM | [3] 86.1 µM | [4] 55.7 µM | [5] 86.1 µM | [6] 46.1 µM | [7] 84.8 µM

CCCCC/C=C\C/C=C\CCCCCCCC(=O)OC
active: [1] 74.7 µM | [5] 73.3 µM | [8] 43.8 µM | [9] 58.4 µM
inactive: [1] | [2] | [3] | [4] | [5] | [6] | [7]

O=C(O)c1ccccc1Nc1cccc(C(F)(F)F)c1
active: [1] 19.9 µM | [4] 22.7 µM and 23 µM | [5] 46.1 µM | [7] 39.5 µM
inactive: [1] | [2] | [3] | [5] | [6] | [7]

COC(=O)C1=C(C)NC(C)=C(C(=O)OCC(C)C)C1c1ccccc1[N+](=O)[O-] (stereo not given)
active: [1] 18.4 µM | [3] 23 µM | [7] 33.2 µM and 18.9 µM
inactive: [2] | [3] | [4] | [6]

COC(=O)/C=C/C(C)=C\C=C\C(C)=C\C=C\C=C(C)\C=C\C=C(C)\C=C\C(=O)O
inactive: [1] | [2] | [3] | [4]

CCC(C)C=O (stereo not given)
not listed: [8] | [9]
inactive: all other assays above

C=C1C2CCC(C2)C1(C)C (stereo not given)
not listed: [8] | [9]
inactive: all other assays above

O=C(Oc1ccccc1)c1ccc2ccccc2c1O
not listed: [8] | [9]
inactive: all other assays above

CCOC(=O)N1CCC(=C2c3ccc(Cl)cc3CCc3cccnc32)CC1
active: [1] 36.5 µM and 12.9 µM | [2] 79.9 µM | [3] 43.3 µM and 22.4 µM | [5] 49.6 µM | [6] 75.4 µM
inactive: [2] | [4] | [5] | [6] | [7]

Nc1ccc(N)c(Cl)c1
inactive: [1] | [2] | [4] | [5] | [6] | [7]
active: [1] 68.3 µM | [3] 76.2 µM | [5] 75.2 µM | [7] 72.1 µM

COc1cc(NC(=O)CC(C)=O)c(OC)cc1Cl
active: [4] 31 µM
inactive: [1] | [2] | [3] | [4] | [5] | [6] | [7]

CCCCCCCCCCCCCCCC[N+](C)(C)CC
inactive: [1]
active: [1] 63.3 µM | [2] 65.4 µM and 35.3 µM | [3] 44.5 µM and 30.8 µM | [4] 73.7 µM and 30.9 µM | [5] 71.2 µM and 24.6 µM | [6] 74.8 µM and 18.2 µM | [7] 70.4 µM

N=c1ccn2c(n1)O[C@H]1[C@H](O)[C@@H](CO)O[C@H]12
active: [1] 1 µM and 2.41 µM | [3] 2.17 µM and 3.17 µM | [5] 2.67 µM and 729 nM | [7] 1.27 µM and 1.19 µM
inactive: [2] | [4] | [6]

Cn1c([N+](=O)[O-])cnc1COC(N)=O
not listed: [8] | [9]
inactive: all other assays above

O=C(C=Cc1ccccc1)OCc1ccccc1
not listed: [7] | [8] | [9]
inactive: all other assays above

CC(=O)OCCC1CCCCC1
inactive: [1] | [2] | [3] | [4]

CC(C)c1ccc2c(c1)CC[C@H]1[C@](C)(CN)CCC[C@]21C
active: [1] 47.1 µM | [2] 32.3 µM | [3] 72.5 µM | [4] 49.6 µM | [5] 78.5 µM | [6] 63.5 µM

CC(=O)Nc1ccc2c(c1)Cc1cc(NC(C)=O)ccc1-2
inactive: [1] | [2] | [3] | [4] | [5]

CC(C)(C)C(=O)C=Cc1ccc(Cl)cc1
inactive: [1] | [2] | [3] | [4] | [5]

O=C(Nc1ccccc1SSc1ccccc1NC(=O)c1ccccc1)c1ccccc1
active: [1] 58.3 µM and 56.6 µM | [3] 72.5 µM | [5] 60 µM and 53.4 µM | [7] 65.5 µM and 56.9 µM
inactive: [2] | [3] | [4] | [6]

C(=CC=Nc1ccccc1)C=CNc1ccccc1
not listed: [7] | [8] | [9]
inactive: all other assays above

CCCCCCCCCCCSCC(=O)O
active: [1] 83.3 µM | [4] 84 µM | [5] 83.5 µM | [6] 74 µM | [7] 86.7 µM
inactive: [2] | [3]

COc1c2ccoc2cc2oc(=O)ccc12
not listed: [7] | [8] | [9]
inactive: all other assays above

Cc1cc(O)c(Cl)c(C)c1Cl
active: [1] 73.9 µM | [2] 57.8 µM | [3] 85 µM | [4] 61.7 µM | [6] 70.1 µM | [7] 74.9 µM

COCC(C)N (stereo not given)
not listed: [8] | [9]
inactive: all other assays above

CC1OC1C1CCC2(C)OC2C1 (stereo not given)
not listed: [6] | [8] | [9]
inactive: all other assays above

CCCOC(=O)CCCCC(=O)OCCC
not listed: [5] | [8] | [9]
inactive: all other assays above

O=c1[nH]nc(-c2ccc([N+](=O)[O-])o2)o1
not listed: [5] | [8] | [9]
inactive: all other assays above

CCCNC(=O)NS(=O)(=O)c1ccc(Cl)cc1
not listed: [8] | [9]
inactive: all other assays above

C[Si](C)(CCCN)O[Si](C)(C)CCCN
not listed: [6] | [8] | [9]
inactive: all other assays above

OC1OCCOC1O (stereo not given)
not listed: [6] | [8] | [9]
inactive: all other assays above

CCCCCCCC/C=C\CCCCCCCC(=O)O
not listed: [8] | [9]
inactive: all other assays above

O=c1cc[nH]c(=S)[nH]1
inactive: [1] | [2] | [3] | [4] | [6]

OC1CCCCCCCCCCC1
not listed: [8] | [9]
inactive: all other assays above

SCCc1cnccn1
active: [1] 45.1 µM | [3] 21.6 µM | [5] 35.7 µM | [7] 60.3 µM
inactive: [2] | [4]

CCCCC(CC)CCC(CC(C)C)OS(=O)(=O)O (stereo not given)
not listed: [5] | [8] | [9]
inactive: all other assays above

CC1(C)O[C@@H]2C[C@H]3[C@@H]4C[C@H](F)C5=CC(=O)CC[C@]5(C)[C@H]4[C@@H](O)C[C@]3(C)[C@]2(C(=O)CO)O1
not listed: [5] | [8] | [9]
inactive: all other assays above

O=C1OC(=O)c2cc(Oc3ccc4c(c3)C(=O)OC4=O)ccc21
not listed: [5] | [8] | [9]
inactive: all other assays above

NCCCN1CCN(CCCN)CC1
not listed: [6] | [8] | [9]
inactive: all other assays above
